PubChem BioAssay (NCI)
Compounds without any hit were thinned out: in the full panel of roughly 83,000, 20% have a hit.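 Step 1: grow cells in 96-well plates. Step 2: add test compound at a single concentration. Step 3: incubate 48 h. Step 4: record percent growth.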 Unmarked numbers belong to inactive results. Calls of active or inactive are those of the source.

What follows are compounds tested on SK-MEL-2 melanoma (assay: NCI-60 one-dose screen, 48 h (100 = growth as untreated, 0 = no growth, -100 = all killed)). Details: 10 µM unless noted.
Description: Growth inhibition of the SK-MEL-2 human tumor cell line is measured as a screen for anti-cancer activity. Cells are grown in 96 well plates and exposed to the test compound for 48 hours. Compounds are tested at a single concentration, which is 10^-5 M for most compounds. The reported endpoint is percent growth (GI% or GIPRCNT), where numbers from 0 - 100% represent growth inhibition, and numbers from -100% - 0 represent cell death. For example, a value of 40 represents 60% growth inhibition. A value of 0 means no net growth occurred over the course of the experiment. A value of -40 indicates 40% of cells at the beginning of the experiment died by the end of the experiment. A value of -100 means all cells are dead at the end of the experiment.
NCI-60 Human Tumor Cell Lines Screen was performed using the standard one-dose NCI protocol, which is described in more detail at https://dtp.cancer.gov/discovery_development/nci-60/default.htm.
Compounds with GIPRCNT values below 10 were considered active. Activity score was based on GIPRCNT using the following formula: […]
Score is 0 for GIPRCNT values of 100 or above, 50 for GIPRCNT values of 0, and 100 for GIPRCNT values of -100.
Compound O=S(=O)(NCCCNc1nccc(-c2c(-c3ccc(F)c(O)c3)nc3occn23)n1)c1ccccc1 has a growth of 31.9%. COc1ccc(-c2ccc3cnc4sc(-c5ccc(OC)cc5)nc4c3n2)cc1 showed a growth of 96.2%. For CCN(CC)CCOc1ccc(C(=C(C)c2ccc(Cl)cc2)c2ccc(OCCN(CC)CC)cc2)cc1, the growth was -60.2% (active). COc1ccc(C(=S)N2CCN(c3ccccc3Cl)CC2)cc1OC was tested, and the growth was 101%. With CC1(C)CCC(S(=O)(=O)c2ccc3c(c2)/C(=N\O)c2cc(S(=O)(=O)N4CCC(O)(c5cccc(C(F)(F)F)c5)CC4)ccc2-3)CC1 the growth was -90.2% (active). COc1cccc(NC(=O)Cn2cc(CN3CCN(c4ccnc5cc(Cl)ccc45)CC3)nn2)c1 gave a growth of 106%. Compound O=C(Nc1ncc(Cc2ccc(Cl)c(C(F)(F)F)c2)s1)c1ccc2nnsc2c1 has a growth of 47.5%. For N#Cc1c(-c2ccc(Cl)cc2)nc(SCC(=O)NC2=NN=C(c3ccccc3)CS2)[nH]c1=O, the growth was 82.9%. In the case of Cc1ccc(/C=C2\CN(C(=O)OC(C)(C)C)C/C(=C\c3ccc(C)cc3)C2=O)cc1, the growth is reported as 83.8%. Compound Cc1nn(-c2ccccc2)c(Oc2ccccn2)c1-c1nc2ccccc2s1 has a growth of 99.2%. In the case of Clc1ccc(Nc2nnc(COc3ccccc3)c3ccccc23)cc1, the growth is reported as -26.5% (active). Compound Cc1nnc(-n2c(O)cc(=O)n(-c3ccccc3)c2=S)nc1/C=C/c1ccc(N(C)C)cc1 has a growth of 55.2%. With CCOC(=O)C1=NN(c2ccccc2)C(=O)/C1=C\N1C(=O)CC(=O)NC1=S the growth was 98%. In the case of COc1ccc2nc(NC(=O)CSc3nnc4n3S(=O)(=O)c3ccccc3N4C)sc2c1, the growth is reported as 50.6%. For N#Cc1c(NC(=O)c2ccccc2)sc2c1CCC(=O)C2, the growth was 13.6%. For O=C1Nc2ccccc2[C@]12CC(c1ccccc1)=NN2, the growth was 44.9%. C=C1C(=O)O[C@H]2[C@H]1CC/C(COC(=O)NCc1ccc(Cn3c(=O)sn(CCI)c3=O)cc1)=C\CC[C@@]1(C)O[C@@H]21 gave a growth of 73.9%. Work on CCOC(=O)c1c(C)c2c(n1C)CSc1cc(C(=O)c3ccccc3)c(=O)[nH]c1-2 yielded a growth of 122% [100 µM]. Work on C=C(C)[C@@H]1CC[C@]2(C(=O)OC)CC[C@]3(C)[C@H](CC[C@@H]4[C@@]5(C)C/C(=C/NC(N)=S)C(=O)C(C)(C)[C@@H]5CC[C@]43C)[C@@H]12 yielded a growth of 103%. Compound C1=CN2CC(c3ccccc3)=NNC2c2ccccc21 (stereo not given) has a growth of 89.7%. Compound Cn1c(O)c(C=NCCN=Cc2c(O)n(C)c(=O)n(C)c2=O)c(=O)n(C)c1=O has a growth of 120%. CC(C)c1ccc(NC(=O)Nc2ccc(NC(=O)CCCC(=O)NOCc3ccccc3)cc2)cc1 showed a growth of 87.7%. For CC[C@]12C=CCN3CC[C@@]4(c5cc(NC(=O)CCC(=O)OCc6cn(Cc7ccc(F)cc7)nn6)c(OC)cc5N(C)[C@H]4[C@@](O)(C(=O)OC)[C@@H]1OC(C)=O)[C@@H]32, the growth was 109%. Compound O=C1c2ccc3c4ccc5c6c(ccc(c7ccc(c2c37)C(=O)N1CCC[P+](c1ccccc1)(c1ccccc1)c1ccccc1)c64)C(=O)N(CCC[P+](c1ccccc1)(c1ccccc1)c1ccccc1)C5=O has a growth of 98.7%. CN([O-])c1nc(N(C)[O-])nc(N2CCOCC2)n1.CN([O-])c1nc(N(C)[OH2+])nc(N2CCOCC2)n1.[Fe+3] showed a growth of 84.9% [100 µM]. In the case of CCCCCC(=O)OCC(=O)O[C@@H]1C[C@]2(C(C)C)O[C@@]1(C)[C@@H]1CC[C@@H](C)[C@H]1[C@@H]2OC(=O)/C=C/c1ccccc1, the growth is reported as 94%. In the case of CC(=O)OCc1nc(C#N)c(N(C)C)o1, the growth is reported as 88.8%. Work on Cc1ccc(NC(=S)NNC(=S)NNc2ccccc2)cc1C yielded a growth of 91.2%. Fc1ccc2[nH]cc(-c3nonc3-c3c[nH]c4ccc(Br)cc34)c2c1 showed a growth of 27%. For O=c1oc2ccc([N+](=O)[O-])cc2cc1Br, the growth was 106%. In the case of COCCn1cc(-c2nc(-c3cc4cccnc4n3CCOC)cs2)c2cc(OC)ccc21, the growth is reported as 71.6%. COC(=O)[C@H]1CCCN1C[C@@H](O)CN1C(=O)/C(=C\c2cc(OC)c(OC)c(OC)c2)c2ccccc21 was tested, and the growth was 94.3%. With Cc1ccc(-c2nc(/C=C3/C(=O)Nc4ccccc43)c3ccccn23)cc1 the growth was 39.3%. For O=C(CCCCCCN1CC(=O)N2[C@H](c3cc(Br)cs3)c3[nH]c4ccccc4c3C[C@H]2C1=O)NO, the growth was 50%. COc1cc2oc(-c3cccc(NC(=O)c4cccc(Br)c4)c3)cc(=O)c2c(OC)c1OC was tested, and the growth was 54%. Work on COc1cc(N2C(=O)[C@H](O)C2c2ccc(SC)cc2)cc(OC)c1OC (stereo not given in full) yielded a growth of 16.6%. Work on Nc1ncnc2c1N=C(c1ccc3c(c1)OCO3)CC(c1cccc(Nc3ccnc4cc(Cl)ccc34)c1)N2 (stereo not given) yielded a growth of 68.7%. CCn1cc(C(=O)N/N=C/c2cccs2)c(=O)c2cc(F)c(N3CCNC(C)C3)c(F)c21 (stereo not given) was tested, and the growth was 103%. O=C1/C(=C/c2cccs2)SC(=S)N1CCCN1CCOCC1 showed a growth of 101%. Work on C=CCc1c(O)c(C(=O)/C=C/c2ccc(Cl)cc2)c(OC)c2ccoc12 yielded a growth of 15.7%.
